Measurements from PubChem BioAssay (NCATS).
Records with an inconclusive call do not appear. Where a call stands in place of a potency, no number is given. Active and inactive are the calls of the source. The call rests on the fitted dose curve; in most records, active means well fitted inhibition curve with a large enough effect; inconclusive means small, poorly fitted or top-dose-only effect; inactive means no such curve, though single readings can be large or run the other way.
Potency means the concentration at half of the fitted maximal effect.

What follows are compounds tested against Cytochrome P450 3A7 (Homo sapiens) (UniProt P24462) (assay: Cytochrome P450 family 3 subfamily A member 7 (CYP3A7) small molecule antagonists: luciferase biochemical qHTS assay (AID 1963596; further: nearly all actives have a fitted effect of over 40% in size)). Details: P450-Glo CYP3A7 enzyme luminescence, 1 h; series mostly up to 57.4 µM.
Cytochrome P450 3A7 (Homo sapiens), sequence (P24462 whole entry, looked up): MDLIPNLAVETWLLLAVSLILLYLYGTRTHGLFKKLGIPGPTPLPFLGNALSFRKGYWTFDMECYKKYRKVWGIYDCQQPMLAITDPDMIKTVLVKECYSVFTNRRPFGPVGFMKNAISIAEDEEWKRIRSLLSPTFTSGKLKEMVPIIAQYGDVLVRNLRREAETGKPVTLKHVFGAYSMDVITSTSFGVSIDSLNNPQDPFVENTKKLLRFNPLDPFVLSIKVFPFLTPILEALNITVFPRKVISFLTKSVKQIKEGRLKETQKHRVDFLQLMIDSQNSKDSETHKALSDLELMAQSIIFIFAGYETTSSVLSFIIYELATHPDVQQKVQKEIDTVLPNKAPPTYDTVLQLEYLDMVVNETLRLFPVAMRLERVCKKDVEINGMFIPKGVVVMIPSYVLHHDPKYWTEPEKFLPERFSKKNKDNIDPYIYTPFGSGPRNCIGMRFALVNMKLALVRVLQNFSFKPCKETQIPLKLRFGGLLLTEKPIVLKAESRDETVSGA
Source text: National Center for Advancing Translational Sciences [NCATS] Assay Overview: Cytochrome P450 (CYP) enzymes are membrane-bound hemeproteins that play a key role in metabolism of drugs and xenobiotics. The CYP3A subfamily is the most abundant, representing 30% of the total adult hepatic CYP content, whereas CYP3A7 is found predominantly in human fetal liver and accounts up to 50% of the total fetal hepatic CYP content. Testing the effect of chemicals on CYP isozymes is useful to minimize the adverse drug reactions and toxicities in the drug development process. Chemicals were tested for their effect on CYP enzyme activities by using P450-Glo (TM) screening systems (Promega Corporation, Madison, WI). These systems provide a luminescent method containing proluciferin substrates and are converted to luciferin products by CYP isozymes. The luciferin products formed are detected with a luciferin detection reagent, and the amount of light produced is proportional to CYP activity. P450-Glo (TM) CYP3A7 screening system (Catalog. No. V8812) was used to detect the compounds that interfere with CYP3A7 activity. The positive control compound used for CYP3A7 assay is ketoconazole (Sigma-Aldrich, St. Louis, MO).
Assay Protocol Summary: Two ul of enzyme-substrate mix was dispensed into medium binding white/solid 1536-well plates (Greiner Bio-One North America Inc., Monroe, NC) using a Flying Reagent Dispenser (FRD, Aurora Discovery, San Diego, CA). Compounds dissolved in DMSO, and positive control (ketoconazole) were transferred to the assay plates at 23 nl using a Pintool station (Wako, San Diego, CA). The assay plates were incubated at room temperature for 10 min. Then 2 ul of NADPH regeneration solution was added to each well of the assay plates using an FRD and incubated at room temperature for 1 h. The reaction was stopped by adding 4 ul of detection reagent using an FRD and after 20 min incubation at room temperature the luminescence signal was measured using a ViewLux plate reader (Perkin Elmer, Shelton, CT). Data were expressed as relative luminescence units.
`CC(=O)c1cc2ccccc2s1` was tested, and the Potency was “inactive”.
In the case of `Cc1nc(NC(=O)N2CCCC2C(N)=O)sc1-c1csc(C(C)(C)C)n1` (stereo not given), the Potency is reported as “inactive”.
In the case of `Cn1c(N2CCCCS2(=O)=O)nc(C(=O)NCc2ccc(F)cc2)c(O)c1=O`, the Potency is reported as “inactive”.
With `CC[N+](C)(CC)CCOC(=O)C1c2ccccc2Oc2ccccc21` the Potency was “inactive”.
In the case of `CC(C)Cc1ccc(C(C)C(=O)O)cc1` (stereo not given), the Potency is reported as “inactive”.
In the case of `CC(C)CCCC(C)N` (stereo not given), the Potency is reported as “inactive”.
For `O=C(NC[C@H](O)CN1CCc2ccccc2C1)c1cc(NC2COC2)ncn1`, the Potency was “inactive”.
With `COc1nccc(-c2c(-c3ccc(F)cc3)ncn2C2CCC(O)CC2)n1` (stereo not given) the Potency was “inactive”.
`COC(=O)/C=C(/C)N` was tested, and the Potency was “inactive”.
With `COc1ccccc1OCC(O)COC(N)=O` (stereo not given) the Potency was “inactive”.
With `COC(=O)N[C@@H](C)CNc1nccc(-c2cn(C(C)C)nc2-c2cc(Cl)cc(NS(C)(=O)=O)c2F)n1` the Potency was “inactive”.
In the case of `O=C(OC(C(F)(F)F)C(F)(F)F)N1CCN(Cc2cccc(Oc3ccccc3)c2)CC1`, the Potency is reported as “inactive”.
In the case of `CCCCN=C(N)NC(=N)N`, the outcome is reported as “inactive”.
For `Nc1cc(=O)[nH]c(N)n1`, the Potency was “inactive”.
For `C=CCCCCCCCCC(=O)OC`, the Potency was “inactive”.
`COc1cc(OC)c(NC(=O)c2ccc(Cc3cc4c(cc3C)C(C)(C)CCC4(C)C)o2)c(OC)c1` was tested, and the Potency was “inactive”.
`C=CCn1c(=O)c2cnc(Nc3ccc(N4CCN(C)CC4)cc3)nc2n1-c1cccc(C(C)(C)O)n1` was tested, and the Potency was 10 µM (active).
For `OC[C@H]1O[C@@H]2O[C@H]3[C@H](O)[C@@H](O)[C@@H](O[C@H]4[C@H](O)[C@@H](O)[C@@H](O[C@H]5[C@H](O)[C@@H](O)[C@@H](O[C@H]6[C@H](O)[C@@H](O)[C@@H](O[C@H]7[C@H](O)[C@@H](O)[C@@H](O[C@H]8[C@H](O)[C@@H](O)[C@@H](O[C@H]1[C@H](O)[C@H]2O)O[C@@H]8CO)O[C@@H]7CO)O[C@@H]6CO)O[C@@H]5CO)O[C@@H]4CO)O[C@@H]3CO`, the Potency was “inactive”.
`Fc1ccc(-c2nc(-c3c(F)cccc3F)[nH]c2-c2ccncc2)cc1` was tested, and the Potency was “inactive”.
With `CNC(=O)c1c(I)c(NC(=O)CCCCC(=O)Nc2c(I)c(C(=O)O)c(I)c(C(=O)NC)c2I)c(I)c(C(=O)O)c1I` the Potency was “inactive”.
`C[S+](=O)([O-])Nc1ccc(-c2ccc3nc(-c4cccc(OC(F)(F)F)c4)[nH]c3c2)cc1` was tested, and the Potency was “inactive”.
For `Cc1ccc(C(=O)c2cn(CC(=O)Nc3ccc4c(c3)OCCO4)c3nc(C)ccc3c2=O)cc1`, the Potency was “inactive”.
`Cc1ncc(C[n+]2csc(CCO)c2C)c(N)n1` was tested, and the Potency was “inactive”.
For `O=c1[nH]c(=O)n([C@H]2CCCO2)cc1F`, the Potency was “inactive”.
For `CC(=O)N(CC(O)CO)c1c(I)c(C(=O)NCC(O)CO)c(I)c(C(=O)NCC(O)CO)c1I` (stereo not given), the Potency was “inactive”.
In the case of `CC(=O)c1ccc(OCC(=O)N2CCCCC2)cc1`, the Potency is reported as “inactive”.
`CCOC(=O)C(=O)CCCCCCl` was tested, and the Potency was “inactive”.
In the case of `CC[N+](CC)(CC)CCOc1cccc(OCC[N+](CC)(CC)CC)c1OCC[N+](CC)(CC)CC`, the Potency is reported as “inactive”.
With `CC[N+](CC)(CC)CCOC(=O)C(C1CCCC1)C1CCCC1` the Potency was “inactive”.
`CCC(=O)c1ccc(O)cc1` was tested, and the Potency was “inactive”.
With `CN1CCN(c2cc3c(nn2)Oc2ccccc2N3C)CC1` the Potency was “inactive”.
With `Cc1ccc(-c2ccc3ncc4c(c3n2)n(C2CCN(C(=O)[C@H](C)O)CC2)c(=O)n4C)cn1` the Potency was “inactive”.
`CC(C)(C)NCC(O)COc1cccc2c1CCC(=O)N2` (stereo not given) was tested, and the Potency was “inactive”.
`CCn1cc(C(=O)O)c(=O)c2cnc(N3CCCC3)nc21` was tested, and the activity change, negative = inhibition was 25.3% [at 11.5 µM] (inactive).
In the case of `O=C1c2c(O)cccc2Cc2cccc(O)c21`, the Potency is reported as “inactive”.
For `COc1cc(C(=O)NCc2ccc(OCCN(C)C)cc2)cc(OC)c1OC`, the Potency was “inactive”.
With `COc1nc(N)nc2c1ncn2[C@@H]1O[C@H](CO)[C@@H](O)[C@@H]1O` the Potency was “inactive”.
With `Cc1ccc(S(=O)(=O)Nc2nc3n(n2)C(c2ccc(Cl)cc2)C=C(c2ccccc2)N3)cc1` (stereo not given) the Potency was “inactive”.
In the case of `CC(C)[C@@H]1C(=O)N(S(C)(=O)=O)[C@@H]2CCN(C(=O)/C=C/CN3CCCCC3)[C@H]21`, the Potency is reported as “inactive”.
For `CC(=O)OCC(COC(C)=O)OC(C)=O`, the Potency was “inactive”.
